From PubChem BioAssay (NCI)
The panel holds about 79,000 compounds, 15% with a hit somewhere; the sample as a whole holds those more often. A number with no mark means an inactive call. Calls of active or inactive are those of the source. Rule as the data show it: active = growth inhibition above about 70%; inactive = the rest.

assay: NCI Yeast Anticancer Drug Screen. Data for the rad50 strain (AID 155);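 also: 0% = growth of vehicle-only cultures of the same strain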; settings: S. cerevisiae rad50 strain growth inhibition; at 5.0 µM (retest, dose inferred, filed as 0.5); stronger effect = higher value
In short: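 A DNA repair-deficient yeast mutant serves as the test organism; compound-induced growth inhibition is calculated against vehicle-treated cells.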

| Structure (SMILES) | growth inhibition |
| --- | --- |
| N#Cc1c(SCc2ccc(Cl)cc2)nsc1Nc1ccc(Cl)cc1 | 90% (active) |
| CC(CO)(Nc1ccc([N+](=O)[O-])cc1[N+](=O)[O-])C(=O)O (stereo not given) | 21% |
| O=[N+]([O-])/C(C(Cl)=C(Cl)Cl)=C(/Nc1ccccc1)Sc1ccccc1 | 62% |
| CC(SCc1ccccc1)C(=O)O (stereo not given) | -10% |
| O=C1C2(Cl)C(Cl)=C(Cl)C1(Cl)C1(Cl)C(Cl)=C(Cl)C(=O)C21Cl (stereo not given) | 55% |
| O=C(CNC(=O)c1ccccc1)Oc1c(Cl)c(Cl)c(Cl)c(Cl)c1Cl | 12% |
| CN(C)c1nc(NNS(=O)(=O)c2ccc(N)cc2)nc(N(C)C)n1 | 1% |
| CC1(C(Cl)(Cl)Cl)C=CC(O)(C#CC2(O)C=CC(C)(C(Cl)(Cl)Cl)C=C2)C=C1 (stereo not given) | 94% (active) |
| COCCN1C(=O)C2c3[nH]c4ccccc4c3C3CCC(C(C)(C)C)CC3C2C1=O (stereo not given) | -2% |
| Cc1nc(N)sc1N=Nc1cccc(Cl)c1Cl | -5% |
| ClC1=C(Cl)C2c3ccccc3C1c1ccccc12 | -4% |
| C=C/C=C/CC=C | -151% |
| C/C(=N\NC(=S)NCc1ccccc1)c1nccnc1C | 23% |
| COC(=O)c1cc(OC)c(OC)c(OC)c1 | 4% |
| Nc1nc2c(ccc3ccccc32)s1 | -3% |
| N=C(N)c1ccc(N=Nc2cc(/C=C/c3ccccc3)ccc2O)cc1 | 24% |
| O=C1NC(=O)N(c2ccc([N+](=O)[O-])cc2)C1=O | 9% |
| O=C(Nc1cc(Cl)cc(Cl)c1)OCCCl | 53% |
| Cc1[nH]nc(-c2ccon2)c1N=O | 12% |
| O=C(O)CCC(=O)c1ccc(C2CCCC2)c2ccccc12 | 1% |

| Structure (SMILES) | growth inhibition |
| --- | --- |
| CC12CC(Br)(Br)C(=O)C3C1CCCC32 | 51% |
| O=[N+]([O-])c1ccc(NSc2ccccc2)cc1 | -14% |
| CCC1CCC(CC)C1=O (stereo not given) | 1% |
| Cc1cc(C(C)(CC(C)C)c2ccc(O)c(C)c2)ccc1O | 99% (active) |
| N#CC1C(=O)SC2c3ccccc3C(=O)c3ccccc3C12 (stereo not given) | -3% |
| COc1ccc(C2C3=C(CCCC3=O)Oc3cc4c(cc32)OCO4)cc1 (stereo not given) | 2% |
| CCC(c1cccc(O)c1)C(CC)c1cccc(O)c1 (stereo not given) | 28% |
| CCCCCCCCCCCC1C(C#N)C(=O)NC(=O)C1C#N (stereo not given) | 92% (active) |
| O=C(NNC(=O)c1cccc(C(=O)NNC(=O)c2ccc(Cl)c(Cl)c2)n1)c1ccc(Cl)c(Cl)c1 | 35% |
| CCOC(=O)CCC(NC(=O)c1ccc(NC(OC)c2nc3cc(C(F)(F)F)ccc3nc2-c2ccccc2)cc1)C(=O)OCC (stereo not given) | 88% (active) |
| CCOC(=O)c1c(C)[nH]c(CO)c1C | -1% |
| S=C(NC(=S)Nc1ccc(Cl)cc1)Nc1ccc(Cl)cc1 | 4% |
| O=S(=O)(c1ccc(OCC(O)COc2ccc(S(=O)(=O)c3ccc(OCC4CO4)cc3)cc2)cc1)c1ccc(OCC2CO2)cc1 (stereo not given) | -5% |
| C=C(C)C(=O)OC1CC2=CC(CC3(C)OC3C3OC(=O)C(=C)C13)OC2=O (stereo not given) | 1% |
| c1ccc2c(c1)C[n+]1ccc3ccccc3c1-c1c3ccccc3cc[n+]1C2 | 8% |
| CCN(CC)CCOC(=O)Cc1cccc2c(=O)cc(-c3cccs3)oc12 | 18% |
| C=C1C(=O)OC2C/C(C)=C/CC/C(C)=C/CCC3(COC(C)=O)OC3CC12 (stereo not given) | 4% |
| CN1C=CC(C(O)(c2ccccc2)c2ccccc2)CC1 (stereo not given) | -2% |
| OCc1cccc2c1Oc1ccccc1S2 | 2% |
| COC(=O)c1[nH]c(=O)c(C#N)c(C(=O)OC)c1C(=O)c1ccc(Cl)c(Cl)c1 | -19% |
